ChEMBL document CHEMBL1961873, “Compounds: GSK PKIS; Assays: Nanosyn kinase panel” (2012)

Assays:
[1] = target: High affinity nerve growth factor receptor (Homo sapiens) (UniProt P04629); settings: at 1 µM;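 note: each value is the mean percent inhibition of TRKA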
[2] = target: BDNF/NT-3 growth factors receptor (Homo sapiens) (UniProt Q16620); settings: at 0.1 µM
[3] = target: BDNF/NT-3 growth factors receptor (Homo sapiens) (UniProt Q16620); settings: at 1 µM
[4] = target: NT-3 growth factor receptor (Homo sapiens) (UniProt Q16288); settings: at 0.1 µM
[5] = target: NT-3 growth factor receptor (Homo sapiens) (UniProt Q16288); settings: at 1 µM
[6] = target: T1, Tyrosine-protein kinase TXK (Homo sapiens) (UniProt P42681); settings: at 0.1 µM
T1 sequence (whole entry): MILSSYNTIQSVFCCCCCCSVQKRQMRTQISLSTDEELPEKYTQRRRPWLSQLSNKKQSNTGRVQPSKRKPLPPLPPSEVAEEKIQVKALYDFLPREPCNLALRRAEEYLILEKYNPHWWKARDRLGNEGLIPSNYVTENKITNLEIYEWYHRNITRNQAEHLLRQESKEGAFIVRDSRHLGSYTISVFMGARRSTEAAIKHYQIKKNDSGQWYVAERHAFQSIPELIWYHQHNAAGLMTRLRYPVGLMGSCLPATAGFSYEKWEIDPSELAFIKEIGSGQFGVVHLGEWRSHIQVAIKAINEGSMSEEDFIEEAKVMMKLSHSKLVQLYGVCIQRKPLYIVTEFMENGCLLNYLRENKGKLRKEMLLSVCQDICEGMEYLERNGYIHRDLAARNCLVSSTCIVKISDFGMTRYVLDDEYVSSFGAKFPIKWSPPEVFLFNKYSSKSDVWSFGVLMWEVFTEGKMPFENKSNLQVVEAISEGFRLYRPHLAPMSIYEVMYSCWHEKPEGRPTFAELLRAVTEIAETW

[7] = target: T1, Tyrosine-protein kinase TXK (Homo sapiens); settings: at 1 µM
[8] = target: Non-receptor tyrosine-protein kinase TYK2 (Homo sapiens) (UniProt P29597); settings: at 0.1 µM;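 note: each value is a mean of the inhibition readings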
[9] = target: T2, Dual specificity protein kinase TTK (Homo sapiens) (UniProt P33981); settings: at 1 µM;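 note: reported figures are mean TTK inhibition at 1 µM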
T2 sequence (whole entry): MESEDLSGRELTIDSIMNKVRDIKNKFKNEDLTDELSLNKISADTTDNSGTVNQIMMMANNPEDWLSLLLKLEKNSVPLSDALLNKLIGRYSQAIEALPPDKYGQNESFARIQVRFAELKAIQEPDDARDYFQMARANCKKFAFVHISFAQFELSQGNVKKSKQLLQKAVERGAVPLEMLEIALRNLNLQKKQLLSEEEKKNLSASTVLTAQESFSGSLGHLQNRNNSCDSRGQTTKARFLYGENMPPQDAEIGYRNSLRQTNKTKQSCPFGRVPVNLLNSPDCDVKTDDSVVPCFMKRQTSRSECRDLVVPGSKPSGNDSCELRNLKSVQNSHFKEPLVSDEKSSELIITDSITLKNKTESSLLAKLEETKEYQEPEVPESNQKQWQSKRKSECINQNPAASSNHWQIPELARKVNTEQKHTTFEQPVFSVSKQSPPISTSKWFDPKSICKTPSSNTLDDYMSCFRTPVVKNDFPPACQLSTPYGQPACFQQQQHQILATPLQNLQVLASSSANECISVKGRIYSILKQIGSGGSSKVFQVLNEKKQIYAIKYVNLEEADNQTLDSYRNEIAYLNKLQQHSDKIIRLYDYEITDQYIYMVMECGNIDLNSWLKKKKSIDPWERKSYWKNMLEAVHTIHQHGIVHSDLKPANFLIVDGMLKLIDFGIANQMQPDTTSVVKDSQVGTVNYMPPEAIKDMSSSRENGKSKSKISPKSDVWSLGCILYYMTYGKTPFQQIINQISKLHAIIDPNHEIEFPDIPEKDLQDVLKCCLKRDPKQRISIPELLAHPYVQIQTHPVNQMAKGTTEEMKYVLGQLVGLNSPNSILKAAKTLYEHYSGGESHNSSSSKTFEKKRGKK

[10] = target: T3, Aurora kinase A (Homo sapiens) (UniProt O14965); settings: at 0.1 µM
T3 sequence (whole entry): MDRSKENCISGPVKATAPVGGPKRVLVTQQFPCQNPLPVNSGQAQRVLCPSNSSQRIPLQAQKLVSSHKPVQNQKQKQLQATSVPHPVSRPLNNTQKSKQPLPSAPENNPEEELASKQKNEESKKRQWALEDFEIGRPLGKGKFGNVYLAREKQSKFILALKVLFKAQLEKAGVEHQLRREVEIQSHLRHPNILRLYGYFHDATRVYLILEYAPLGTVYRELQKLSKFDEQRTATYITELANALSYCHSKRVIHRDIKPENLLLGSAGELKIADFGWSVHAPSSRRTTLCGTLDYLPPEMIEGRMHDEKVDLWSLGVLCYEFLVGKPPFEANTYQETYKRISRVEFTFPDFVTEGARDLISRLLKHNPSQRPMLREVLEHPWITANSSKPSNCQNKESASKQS

[11] = target: T3, Aurora kinase A (Homo sapiens); settings: at 1 µM
[12] = target: Aurora kinase B (Homo sapiens) (UniProt Q96GD4); settings: at 0.1 µM
[13] = target: Aurora kinase B (Homo sapiens) (UniProt Q96GD4); settings: at 1 µM
[14] = target: T4, Aurora kinase C (Homo sapiens) (UniProt Q9UQB9); settings: at 0.1 µM
T4 sequence (whole entry): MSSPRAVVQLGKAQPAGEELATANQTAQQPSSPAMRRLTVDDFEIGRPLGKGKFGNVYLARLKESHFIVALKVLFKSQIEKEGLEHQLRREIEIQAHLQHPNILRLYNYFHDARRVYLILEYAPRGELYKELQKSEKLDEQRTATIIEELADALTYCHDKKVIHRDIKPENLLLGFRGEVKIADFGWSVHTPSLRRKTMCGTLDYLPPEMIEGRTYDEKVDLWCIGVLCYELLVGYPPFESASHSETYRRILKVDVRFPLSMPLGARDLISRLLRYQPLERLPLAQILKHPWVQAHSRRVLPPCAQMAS

[15] = target: T4, Aurora kinase C (Homo sapiens); settings: at 1 µM
[16] = target: Serine/threonine-protein kinase 10 (Homo sapiens) (UniProt O94804); settings: at 0.1 µM
[17] = target: Serine/threonine-protein kinase 10 (Homo sapiens) (UniProt O94804); settings: at 1 µM
[18] = target: T5, Mitogen-activated protein kinase kinase kinase kinase 2 (Homo sapiens) (UniProt Q12851); settings: at 0.1 µM
T5 sequence (whole entry): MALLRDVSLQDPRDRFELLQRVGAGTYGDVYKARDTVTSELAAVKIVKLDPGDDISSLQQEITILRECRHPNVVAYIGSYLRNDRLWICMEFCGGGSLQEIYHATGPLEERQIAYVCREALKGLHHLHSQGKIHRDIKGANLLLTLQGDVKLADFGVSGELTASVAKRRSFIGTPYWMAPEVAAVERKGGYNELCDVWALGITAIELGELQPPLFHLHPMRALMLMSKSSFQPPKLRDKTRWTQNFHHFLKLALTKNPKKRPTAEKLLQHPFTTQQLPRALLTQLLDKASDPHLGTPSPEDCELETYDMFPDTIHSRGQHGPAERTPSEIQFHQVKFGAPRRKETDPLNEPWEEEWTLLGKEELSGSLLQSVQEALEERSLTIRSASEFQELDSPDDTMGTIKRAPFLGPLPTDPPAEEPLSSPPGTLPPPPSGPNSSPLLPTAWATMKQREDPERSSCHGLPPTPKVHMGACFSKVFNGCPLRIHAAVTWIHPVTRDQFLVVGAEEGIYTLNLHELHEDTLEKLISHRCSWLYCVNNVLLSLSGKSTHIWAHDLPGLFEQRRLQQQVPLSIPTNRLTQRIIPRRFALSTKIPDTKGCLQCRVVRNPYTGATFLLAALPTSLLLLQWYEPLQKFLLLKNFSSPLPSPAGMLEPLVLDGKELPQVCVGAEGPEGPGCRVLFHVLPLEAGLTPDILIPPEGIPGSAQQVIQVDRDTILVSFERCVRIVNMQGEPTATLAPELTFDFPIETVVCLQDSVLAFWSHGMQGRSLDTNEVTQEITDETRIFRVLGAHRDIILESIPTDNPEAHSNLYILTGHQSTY

[19] = target: T5, Mitogen-activated protein kinase kinase kinase kinase 2 (Homo sapiens); settings: at 1 µM
[20] = target: Mitogen-activated protein kinase kinase kinase kinase 4 (Homo sapiens) (UniProt O95819); settings: at 0.1 µM

Sequence of Aurora kinase B (Homo sapiens) (Q96GD4 whole entry): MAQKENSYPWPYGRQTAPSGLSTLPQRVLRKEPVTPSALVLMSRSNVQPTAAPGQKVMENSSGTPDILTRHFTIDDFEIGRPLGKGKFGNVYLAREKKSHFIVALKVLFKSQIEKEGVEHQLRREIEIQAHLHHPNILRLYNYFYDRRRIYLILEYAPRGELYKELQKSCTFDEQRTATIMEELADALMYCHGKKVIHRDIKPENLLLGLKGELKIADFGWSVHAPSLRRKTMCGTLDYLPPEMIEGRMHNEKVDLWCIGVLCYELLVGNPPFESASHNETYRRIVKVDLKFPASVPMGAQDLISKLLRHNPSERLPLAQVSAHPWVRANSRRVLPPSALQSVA
Sequence of Serine/threonine-protein kinase 10 (Homo sapiens) (O94804 whole entry, looked up): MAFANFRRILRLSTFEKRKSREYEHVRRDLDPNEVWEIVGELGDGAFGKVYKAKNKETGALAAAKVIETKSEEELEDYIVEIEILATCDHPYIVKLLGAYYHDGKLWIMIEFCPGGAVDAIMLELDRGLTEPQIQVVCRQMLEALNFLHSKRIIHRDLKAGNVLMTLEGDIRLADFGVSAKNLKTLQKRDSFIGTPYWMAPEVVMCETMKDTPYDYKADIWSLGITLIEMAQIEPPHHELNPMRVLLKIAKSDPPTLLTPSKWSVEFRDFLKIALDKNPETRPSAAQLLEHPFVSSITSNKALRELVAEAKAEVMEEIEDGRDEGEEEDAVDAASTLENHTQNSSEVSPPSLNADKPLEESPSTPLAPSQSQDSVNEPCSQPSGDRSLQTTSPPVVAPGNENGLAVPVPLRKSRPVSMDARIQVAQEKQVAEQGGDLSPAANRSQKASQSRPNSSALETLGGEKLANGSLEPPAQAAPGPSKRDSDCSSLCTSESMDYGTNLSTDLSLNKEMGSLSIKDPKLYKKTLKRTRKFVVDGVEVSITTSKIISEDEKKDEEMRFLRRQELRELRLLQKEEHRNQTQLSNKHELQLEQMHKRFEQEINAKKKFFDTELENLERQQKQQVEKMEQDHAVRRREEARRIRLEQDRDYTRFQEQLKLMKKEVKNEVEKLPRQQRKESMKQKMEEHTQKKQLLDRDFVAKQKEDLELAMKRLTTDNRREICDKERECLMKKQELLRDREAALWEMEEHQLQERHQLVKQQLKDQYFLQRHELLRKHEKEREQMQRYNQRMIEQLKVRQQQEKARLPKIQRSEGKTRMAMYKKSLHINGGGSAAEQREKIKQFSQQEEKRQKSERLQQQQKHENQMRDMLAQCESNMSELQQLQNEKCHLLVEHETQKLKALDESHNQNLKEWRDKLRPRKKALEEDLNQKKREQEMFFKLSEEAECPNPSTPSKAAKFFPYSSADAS
Sequence of High affinity nerve growth factor receptor (Homo sapiens) (P04629 33-796 limits assumed): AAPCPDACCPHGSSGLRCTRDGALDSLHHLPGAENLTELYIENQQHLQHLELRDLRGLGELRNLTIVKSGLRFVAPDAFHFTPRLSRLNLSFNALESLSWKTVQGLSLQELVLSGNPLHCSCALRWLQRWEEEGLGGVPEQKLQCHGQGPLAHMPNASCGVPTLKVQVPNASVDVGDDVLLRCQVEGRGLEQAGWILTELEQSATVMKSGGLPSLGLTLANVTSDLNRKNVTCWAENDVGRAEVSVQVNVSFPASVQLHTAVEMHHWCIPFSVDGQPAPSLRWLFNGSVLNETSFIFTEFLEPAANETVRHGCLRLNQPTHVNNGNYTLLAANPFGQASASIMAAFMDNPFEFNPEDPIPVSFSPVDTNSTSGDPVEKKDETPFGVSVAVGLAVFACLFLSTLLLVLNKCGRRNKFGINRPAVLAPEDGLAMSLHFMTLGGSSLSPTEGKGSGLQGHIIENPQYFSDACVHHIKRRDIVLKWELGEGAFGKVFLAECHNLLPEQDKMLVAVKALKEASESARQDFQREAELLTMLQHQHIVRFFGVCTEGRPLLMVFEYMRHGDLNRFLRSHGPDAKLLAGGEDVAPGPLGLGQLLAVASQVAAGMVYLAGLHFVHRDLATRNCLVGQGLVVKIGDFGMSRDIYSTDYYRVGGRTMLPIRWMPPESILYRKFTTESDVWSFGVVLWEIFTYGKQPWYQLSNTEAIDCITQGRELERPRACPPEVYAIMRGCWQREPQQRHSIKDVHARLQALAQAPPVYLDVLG
Sequence of NT-3 growth factor receptor (Homo sapiens) (Q16288 32-839 limits assumed): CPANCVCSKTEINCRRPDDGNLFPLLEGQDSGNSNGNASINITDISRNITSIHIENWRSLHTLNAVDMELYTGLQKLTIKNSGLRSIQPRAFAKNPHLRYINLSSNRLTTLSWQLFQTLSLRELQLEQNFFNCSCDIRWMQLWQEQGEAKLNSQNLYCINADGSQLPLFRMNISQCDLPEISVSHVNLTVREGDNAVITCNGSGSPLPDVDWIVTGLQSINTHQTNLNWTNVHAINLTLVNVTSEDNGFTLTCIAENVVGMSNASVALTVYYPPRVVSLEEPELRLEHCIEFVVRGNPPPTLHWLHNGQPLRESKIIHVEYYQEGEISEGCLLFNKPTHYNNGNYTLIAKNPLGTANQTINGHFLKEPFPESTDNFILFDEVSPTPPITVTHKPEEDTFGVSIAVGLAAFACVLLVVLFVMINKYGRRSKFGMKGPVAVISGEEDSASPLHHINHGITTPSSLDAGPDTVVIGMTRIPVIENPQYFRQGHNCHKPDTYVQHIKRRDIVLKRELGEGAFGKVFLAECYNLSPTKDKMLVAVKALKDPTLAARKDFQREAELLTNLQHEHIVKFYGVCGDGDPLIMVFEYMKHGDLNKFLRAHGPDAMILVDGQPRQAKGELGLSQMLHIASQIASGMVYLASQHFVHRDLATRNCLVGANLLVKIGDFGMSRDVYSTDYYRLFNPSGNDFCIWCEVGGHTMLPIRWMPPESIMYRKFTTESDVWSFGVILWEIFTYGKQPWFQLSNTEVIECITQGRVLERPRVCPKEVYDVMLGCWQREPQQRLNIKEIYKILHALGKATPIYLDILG
Sequence of Non-receptor tyrosine-protein kinase TYK2 (Homo sapiens) (P29597 whole entry): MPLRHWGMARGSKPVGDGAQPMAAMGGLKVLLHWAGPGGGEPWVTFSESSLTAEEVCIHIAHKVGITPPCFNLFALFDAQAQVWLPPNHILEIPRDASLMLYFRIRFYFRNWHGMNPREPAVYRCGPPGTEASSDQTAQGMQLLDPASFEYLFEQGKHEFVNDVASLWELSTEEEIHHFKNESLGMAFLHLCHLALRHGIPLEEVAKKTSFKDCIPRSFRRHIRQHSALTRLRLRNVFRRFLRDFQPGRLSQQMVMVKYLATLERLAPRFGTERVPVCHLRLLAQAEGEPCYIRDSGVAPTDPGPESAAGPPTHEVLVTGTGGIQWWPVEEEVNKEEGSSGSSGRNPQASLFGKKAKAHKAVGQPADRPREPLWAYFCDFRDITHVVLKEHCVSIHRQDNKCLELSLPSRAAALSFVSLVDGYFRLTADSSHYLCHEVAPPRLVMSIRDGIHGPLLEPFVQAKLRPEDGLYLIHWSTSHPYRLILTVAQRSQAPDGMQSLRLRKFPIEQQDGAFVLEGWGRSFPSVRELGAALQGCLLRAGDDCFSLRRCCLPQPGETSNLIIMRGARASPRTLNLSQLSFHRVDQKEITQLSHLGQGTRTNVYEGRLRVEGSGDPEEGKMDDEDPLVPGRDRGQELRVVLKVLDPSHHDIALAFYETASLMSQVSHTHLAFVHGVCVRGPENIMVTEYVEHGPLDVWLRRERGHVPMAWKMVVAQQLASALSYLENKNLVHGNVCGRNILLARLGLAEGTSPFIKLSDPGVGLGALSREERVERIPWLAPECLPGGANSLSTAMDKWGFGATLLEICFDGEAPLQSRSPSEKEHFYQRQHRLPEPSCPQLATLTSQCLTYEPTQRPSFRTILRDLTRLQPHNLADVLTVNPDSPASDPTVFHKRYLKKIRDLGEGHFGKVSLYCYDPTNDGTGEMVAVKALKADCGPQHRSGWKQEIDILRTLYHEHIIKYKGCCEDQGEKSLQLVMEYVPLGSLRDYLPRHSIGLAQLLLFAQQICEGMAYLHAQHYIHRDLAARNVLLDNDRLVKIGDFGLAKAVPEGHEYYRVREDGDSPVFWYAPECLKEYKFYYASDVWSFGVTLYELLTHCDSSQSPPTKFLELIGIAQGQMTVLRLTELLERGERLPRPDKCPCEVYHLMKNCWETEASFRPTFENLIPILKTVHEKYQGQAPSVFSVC
Sequence of BDNF/NT-3 growth factors receptor (Homo sapiens) (Q16620 32-822 limits assumed): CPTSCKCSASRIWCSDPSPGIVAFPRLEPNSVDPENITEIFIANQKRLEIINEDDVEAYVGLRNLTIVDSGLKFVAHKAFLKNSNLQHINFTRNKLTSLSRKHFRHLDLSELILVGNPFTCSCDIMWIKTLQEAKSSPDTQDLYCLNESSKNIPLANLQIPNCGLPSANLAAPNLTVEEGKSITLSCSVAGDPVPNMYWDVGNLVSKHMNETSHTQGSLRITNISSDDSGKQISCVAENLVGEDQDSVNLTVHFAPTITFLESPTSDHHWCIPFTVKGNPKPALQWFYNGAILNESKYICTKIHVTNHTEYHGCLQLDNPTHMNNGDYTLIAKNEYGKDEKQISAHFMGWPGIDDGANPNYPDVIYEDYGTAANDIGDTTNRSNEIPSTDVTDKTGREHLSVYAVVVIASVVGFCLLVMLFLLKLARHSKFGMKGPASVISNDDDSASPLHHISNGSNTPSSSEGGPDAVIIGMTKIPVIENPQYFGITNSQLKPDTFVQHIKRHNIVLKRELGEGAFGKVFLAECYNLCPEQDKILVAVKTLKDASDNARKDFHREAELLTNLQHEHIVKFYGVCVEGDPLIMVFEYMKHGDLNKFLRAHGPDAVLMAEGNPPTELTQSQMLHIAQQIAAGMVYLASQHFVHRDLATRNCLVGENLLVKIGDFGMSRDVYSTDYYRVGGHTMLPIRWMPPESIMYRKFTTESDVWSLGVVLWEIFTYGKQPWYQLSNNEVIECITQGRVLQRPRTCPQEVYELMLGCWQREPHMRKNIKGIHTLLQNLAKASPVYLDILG

SMILES | inhibition [1] [%] | inhibition [2] [%] | inhibition [3] [%] | inhibition [4] [%] | inhibition [5] [%] | inhibition [6] [%] | inhibition [7] [%] | inhibition [8] [%] | inhibition [9] [%] | inhibition [10] [%] | inhibition [11] [%] | inhibition [12] [%] | inhibition [13] [%] | inhibition [14] [%] | inhibition [15] [%] | inhibition [16] [%] | inhibition [17] [%] | inhibition [18] [%] | inhibition [19] [%] | inhibition [20] [%]
CCS(=O)(=O)c1ccc(OC)c(Nc2ncc(-c3ccccc3Cl)o2)c1 | 5.58 | 1.97 | 8.35 | 3.33 | 12.5 | 1.52 | 10.3 | -3.24 | 9.34 | 1.49 | 10.9 | -1.57 | 5.12 | 1.38 | -2.79 | 2.59 | 6.5 | 0.68 | 5.1 | 4.85
CS(=O)(=O)CCNCc1ccc(-c2ccc3ncnc(Nc4ccc(OCc5ccccc5)c(Br)c4)c3c2)o1 | 0.51 | 3 | 4.04 | 2 | 1.45 | -5.68 | 2.31 | -5.11 | 10.2 | -1.23 | -1.79 | -1.52 | 3.89 | -3.26 | 1.56 | 8.55 | 16.4 | 0.72 | 0.4 | 3.17
FC(F)(F)c1cccc(Nc2nccc(-c3cnn4nc(-c5ccccc5)ccc34)n2)c1 | -0.33 | 0.37 | 3.54 | -0.78 | 3.9 | -1.01 | 5.95 | -2.57 | 6.07 | 0.08 | 3.33 | 2.71 | 8.1 | 1.82 | 10.2 | 3.86 | 5.68 | 0.58 | 2.4 | 2.1
NC(=O)c1ccc(Oc2nccc(-c3c(-c4ccc(F)cc4)ncn3C3CCNCC3)n2)cc1 | 5.13 | 4.3 | 5.18 | 3.1 | 4.93 | 8.98 | 6.85 | -1.79 | 12.5 | 3.58 | 2.99 | 2.63 | 3.74 | 2.2 | 0.43 | 7.75 | 8.82 | -0.61 | 1.55 | 1.45
c1ccc(-c2n[nH]cc2-c2ccnc(-c3ccc(OCCN4CCOCC4)cc3)c2)nc1 | -0.7 | 0.05 | 0.41 | 1.29 | 3.05 | 5.88 | 6.57 | 4.24 | 0.86 | 0.43 | 7.41 | 7.03 | 11.9 | 5.43 | 18.2 | 3.53 | 6.24 | 6.4 | 7.48 | 28.6
COc1cc(C)c(N(C)C(=O)CN(C)C)cc1Nc1nc(Nc2cccc(F)c2C(N)=O)c2cc[nH]c2n1 | 1.31 | 0.94 | -2.87 | 1.87 | -1.19 | -1.41 | -0.09 | 0.02 | 25.7 | -0.3 | -1.19 | -3.04 | -0.55 | -3.75 | 4.56 | 1.37 | 2.05 | 2.17 | 3.67 | 0.4
Fc1ccc(-c2c(-c3ccncc3)nc3n2CCS3)cc1 | -0.43 | 1.79 | -0.01 | 3.54 | 1.8 | -1.56 | 0.44 | -0.68 | 4.17 | -2.71 | 2.75 | -0.21 | 1.83 | -4.05 | -8.58 | -1.08 | 7.95 | 1.02 | 3.03 | 4.23
C#Cc1cccc(Nc2ncnc3ccc(OCCCCNCCS(C)(=O)=O)cc23)c1 | 1.9 | 3.91 | 2.28 | 3.6 | 4.94 | 5.2 | 7.94 | -6.6 | 9.83 | -1.65 | -0.05 | -2.61 | 2.47 | -2.83 | -5.69 | 23.4 | 75.4 | 1.44 | 5.3 | 5.65
C[C@@H](Oc1cc(-n2cnc3ccc(OCC4CCN(C)CC4)cc32)sc1C(N)=O)c1ccccc1Cl | 5.94 | 3.02 | 10.1 | 4.35 | 10.4 | 5.54 | 8.91 | -2.69 | 43.2 | 3.84 | 6.43 | 4.49 | 5.33 | -0.3 | 3 | 63.3 | 86.9 | 2.59 | 13.9 | 4.27
O=C(NCC1CC1)c1ccc(-c2cccc(C(=O)NC3CC3)c2)cc1 | 0.79 | 0.56 | -1.04 | 2.02 | -1.15 | 2.43 | 5.31 | -2.99 | 3.09 | 1.42 | 6.45 | 2.04 | 5.76 | 0.57 | 11.8 | 3.1 | -0.77 | 1.43 | 2.37 | 2.9
NC(=O)c1cc(-c2ccncc2)cc(-c2ccccc2)c1N | 1.84 | 2.94 | 3.86 | 3.19 | 4.68 | 45 | 76.1 | -3.77 | 10.8 | 2.73 | 6.63 | 3.91 | 4.94 | 1.71 | 5.08 | 6.67 | 9.99 | 0.27 | 0.97 | 11.9
COc1cc(Nc2ncc3c(C)nc(-c4cccc(C(F)(F)F)c4)n3n2)cc(OC)c1OC | 7.83 | 4.54 | 16.5 | 4.76 | 11 | 3.45 | 16.6 | -1.61 | 14.4 | 2.65 | 36.2 | 4.06 | 14.4 | 1.2 | 11.3 | 6.36 | 12.5 | -0.1 | 7.98 | 11.3
COc1cc2ncn(-c3cc(OCc4ccccc4C(F)(F)F)c(C(C)=O)s3)c2cc1OC | 1.61 | 1.74 | 2.56 | 0.64 | 4.16 | -0.06 | 5.24 | -1.78 | 8.19 | 2.64 | 4.46 | 7.82 | 9.68 | 3 | 11.9 | 10.5 | 42.8 | 2.18 | 7.42 | 4.05
COc1ccc2cc(-c3c(-c4ccncc4)nc(-c4ccc([S+](C)[O-])cc4C)n3C)ccc2c1 (stereo not given) | -0.68 | -0.26 | -0.8 | -0.79 | 1.56 | 0.29 | 1.25 | -1.86 | 1.61 | -0.61 | 4.24 | 2.96 | 6.06 | -0.11 | 2.95 | 52.4 | 97.3 | -0.16 | 0.1 | 1.21
